molecular target: Stress-70 protein, mitochondrial (UniProt P38646); assay: cross-link between two proteins; cross-linking mass spectrometry

Sequence of V-type proton ATPase subunit D, P57746 (P57746 whole entry): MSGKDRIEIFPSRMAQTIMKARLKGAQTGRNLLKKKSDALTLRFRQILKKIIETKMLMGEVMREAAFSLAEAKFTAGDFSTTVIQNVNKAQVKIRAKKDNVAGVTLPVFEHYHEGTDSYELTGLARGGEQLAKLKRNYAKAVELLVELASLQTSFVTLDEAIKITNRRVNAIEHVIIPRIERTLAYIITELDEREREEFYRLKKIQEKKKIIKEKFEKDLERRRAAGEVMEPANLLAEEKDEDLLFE

Question: How did the “listed as a hit” value turn out when “Mitochondrial import inner membrane translocase subunit TIM44, O43615” was run?
Answer: yes

Question: For “Electron transfer flavoprotein subunit beta, P38117”, which “listed as a hit” value is on record?
Answer: yes

Question: How did the “listed as a hit” value turn out when “Pyrroline-5-carboxylate reductase 1, mitochondrial, P32322” was run?
Answer: yes

molecular target: V-type proton ATPase 116 kDa subunit a 1 (UniProt Q9Z1G4); assay: as above
Sequence (Q9Z1G4 whole entry): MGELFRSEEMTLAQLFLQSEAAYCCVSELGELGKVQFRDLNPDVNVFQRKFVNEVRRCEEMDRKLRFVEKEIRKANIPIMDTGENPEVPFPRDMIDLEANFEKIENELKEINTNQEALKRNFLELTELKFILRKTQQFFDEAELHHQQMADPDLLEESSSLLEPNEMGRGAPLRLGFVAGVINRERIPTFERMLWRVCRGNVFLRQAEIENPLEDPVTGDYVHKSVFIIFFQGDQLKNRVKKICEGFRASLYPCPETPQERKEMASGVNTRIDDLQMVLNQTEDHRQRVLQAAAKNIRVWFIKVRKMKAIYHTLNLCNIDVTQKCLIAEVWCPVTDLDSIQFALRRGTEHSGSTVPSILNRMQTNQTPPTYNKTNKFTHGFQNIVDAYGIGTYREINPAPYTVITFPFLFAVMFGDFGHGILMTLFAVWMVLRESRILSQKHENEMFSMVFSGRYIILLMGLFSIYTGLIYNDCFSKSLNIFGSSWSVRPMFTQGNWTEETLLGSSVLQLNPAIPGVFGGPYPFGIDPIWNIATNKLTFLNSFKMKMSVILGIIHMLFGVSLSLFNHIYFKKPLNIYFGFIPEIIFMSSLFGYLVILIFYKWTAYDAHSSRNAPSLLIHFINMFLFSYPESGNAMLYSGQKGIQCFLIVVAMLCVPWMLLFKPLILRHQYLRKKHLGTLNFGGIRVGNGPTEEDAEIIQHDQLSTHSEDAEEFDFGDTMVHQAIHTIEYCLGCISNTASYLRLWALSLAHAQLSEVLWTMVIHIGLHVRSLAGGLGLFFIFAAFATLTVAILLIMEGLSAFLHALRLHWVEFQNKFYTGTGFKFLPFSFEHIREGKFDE

Question: Which “listed as a hit” value does the source give for V-type proton ATPase subunit H, Q8BVE3 here?
Answer: yes

Question: How did the “listed as a hit” value turn out when V-type proton ATPase subunit S1, Q9R1Q9 was run?
Answer: yes

Question: Which “listed as a hit” value does the source give for “Vesicle-associated membrane protein 1, Q62442” here?
Answer: yes

molecular target: V-type proton ATPase subunit B, brain isoform (UniProt P62814); assay: as above
Sequence (P62814 whole entry, canonical isoform): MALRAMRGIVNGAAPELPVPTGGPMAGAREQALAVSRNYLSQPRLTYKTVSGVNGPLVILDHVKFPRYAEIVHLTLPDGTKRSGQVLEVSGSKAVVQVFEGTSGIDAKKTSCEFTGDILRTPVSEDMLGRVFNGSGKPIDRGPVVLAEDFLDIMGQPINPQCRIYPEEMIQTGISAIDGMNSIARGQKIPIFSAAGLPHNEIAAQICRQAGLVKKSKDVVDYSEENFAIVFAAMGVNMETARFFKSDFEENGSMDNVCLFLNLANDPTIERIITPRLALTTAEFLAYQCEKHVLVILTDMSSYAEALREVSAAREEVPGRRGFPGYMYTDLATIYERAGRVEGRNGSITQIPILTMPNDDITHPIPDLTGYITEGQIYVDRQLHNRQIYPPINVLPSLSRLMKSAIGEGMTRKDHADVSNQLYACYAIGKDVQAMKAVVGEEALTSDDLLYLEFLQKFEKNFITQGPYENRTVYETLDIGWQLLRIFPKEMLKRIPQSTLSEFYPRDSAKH

Question: Which “listed as a hit” value does the source give for “V-type proton ATPase catalytic subunit A, P50516” here?
Answer: yes

Question: For V-type proton ATPase subunit D, P57746, which “listed as a hit” value is on record?
Answer: yes

Question: “V-type proton ATPase subunit E 1, P50518” was tested. Which “listed as a hit” value did it give?
Answer: yes

— PMC11024108
